# PubChem BioAssay
# Where “and” joins values, the source holds several entries; their conditions need not be identical. Equal entries are not always repeated. Calls of active or inactive are those of the source.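 How the source made its calls: active means mean z-score across replicates of 1.96 or higher in either the MELAS or the Rieske mutant cell line; inactive means the rest.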
# Experiment: MELAS cybrid and Rieske KO viability enhancers – cell-based, MELAS cybrids, Rieske KO mouse fibroblasts, CellTiter-Glo, primary screen (AID 1508586);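 further: test concentration not given here; z relative to plate mean and SD of compound and empty wells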
# Conditions: MELAS cybrid survival, low glucose, CellTiter-Glo 48 h; stronger effect = higher value
row,Compound,z-score
1,Cc1cc(-c2ccco2)cc(C)c1/C=C/c1cncc(-c2nn[nH]n2)c1,-1.12 (inactive)
2,Cc1ccc(Nc2ccnc(Nc3cccc(C(N)=O)c3)n2)cc1O,-0.195 (inactive)
3,Clc1ccc(CNc2nccc(-c3cnn4ncccc34)n2)cc1,0.484 (inactive)
4,CCn1c(-c2nonc2N)nc2c(C#CC(C)(C)O)ncc(OC3CCNCC3)c21,-0.105 (inactive)
5,O/N=C1/CCc2cc(-c3nc(C4CCNCC4)[nH]c3-c3ccncc3)ccc21,-1.26 (inactive)
6,COc1cccc(-n2ncc3c(N/N=C/c4cccc(F)c4)ncnc32)c1,1.45 (inactive)
7,CCCN1CCC(Oc2cc(Nc3nc(Nc4cccc(F)c4C(N)=O)c4cc[nH]c4n3)c(OC)cc2Cl)CC1,0.312 (inactive)
8,CCOc1nccc2c1nc(-c1nonc1N)n2CC,-0.642 (inactive)
9,CCn1c(-c2nonc2N)nc2ccc(F)cc21,-0.0553 (inactive)
10,COc1cc(/C=N/Nc2ncnc3c2cnn3Cc2ccccc2)ccc1O,1.43 (inactive)
11,NS(=O)(=O)c1ccc(N=Cc2c(O)[nH]c3ccc4ncsc4c23)cc1,-0.336 (inactive) and 1.1 (inactive)
12,COc1cc2c(cc1Nc1nc(Nc3ccsc3C(N)=O)c3cc[nH]c3n1)N(C(=O)CN(C)C)CCC2(C)C,0.737
13,c1cnn2ncc(-c3ccnc(NCCCN4CCOCC4)n3)c2c1,-0.792 (inactive)
14,Nc1nc(-c2ccccn2)c(-c2ccc3ncccc3n2)s1,-0.0333 (inactive)
15,COc1cc(C)c(NC(=O)CN(C)C)cc1Nc1nc(Nc2cccc(F)c2C(N)=O)c2cc[nH]c2n1,1.87 (inactive)
16,CN(c1ccc(NC(=O)Nc2c(Cl)cccc2Cl)cc1)c1ccnc(Nc2cccc(CS(C)(=O)=O)c2)n1,-0.649 (inactive)
17,COC(=O)Nc1nc2ccc(Oc3ccc(NC(=O)Nc4cc(C(F)(F)F)ccc4F)cc3)cc2s1,-0.628 (inactive)
18,Fc1ccc(-c2cc(C3CNNC3c3ccccn3)ccn2)cc1 (stereo not drawn),0.213 (inactive)
19,COC(=O)Nc1nc2ccc(Oc3ccc(NC(=O)Nc4cccc(Br)c4)cc3)cc2[nH]1,0.278 (inactive)
20,CCC(=O)Nc1ccc(C)c(-c2ccc(C(=O)NCC3CC3)cc2)c1,-0.0107 (inactive)

row,Compound,z-score
1,Cc1nc(-c2ccccc2)n2nc(NCCCN3CCOCC3)ncc12,-0.231 (inactive)
2,COc1cccc(-n2nc(C)c3c(N/N=C(\C)c4ccncc4)ncnc32)c1,-0.775 (inactive)
3,N#Cc1ccc(Oc2nccc(-c3c(-c4ccc(F)cc4)ncn3C3CCNCC3)n2)cc1,-0.193 (inactive)
4,CCN1CCC(CC(=O)Nc2n[nH]c3nc(-c4cccs4)c(Br)cc23)CC1,0.148 (inactive)
5,FC(F)(F)CNc1nccc(-c2cnn3ncccc23)n1,0.365 (inactive)
6,CCCN(CCS(C)(=O)=O)Cc1ccc(-c2ccc3ncnc(Nc4ccc(OCc5cccc(F)c5)c(Cl)c4)c3c2)o1,-0.517 (inactive)
7,COc1cc(C)c(N(C)C(=O)CN(C)C)cc1Nc1nc(Nc2cccc(F)c2C(N)=O)c2cc[nH]c2n1,3.65 (active)
8,Nc1nccc(C#Cc2cncnc2Nc2ccc(OCc3cccc(F)c3)c(Cl)c2)n1,-0.936 (inactive)
9,CN1CCC(n2cnc(-c3ccc(F)cc3)c2-c2ccnc(N)n2)CC1,-0.312 (inactive)
10,COc1ccc(-c2nn3ncccc3c2-c2ccnc(Nc3ccc(Cl)c(C(F)(F)F)c3)n2)cc1,1.48 (inactive)
11,COc1ccc(-c2coc3ncnc(N)c23)cc1,-0.507 (inactive)
12,O=C(Nc1n[nH]c2cc(-c3ccc(F)cc3)ccc12)C1CC1,-1.18 (inactive)
13,Fc1ccc(-c2nn3ncccc3c2-c2ccnc(Nc3ccc4c(c3)OCCO4)n2)cc1,-0.754 (inactive)
14,CCn1c(-c2nonc2N)nc2c(C#CC(C)(C)O)nc(OCCNC)cc21,-0.95 (inactive)
15,CCn1c(-c2nonc2N)nc2c(C#CCN)ncc(OCCCN)c21,-0.193 (inactive)
16,Cc1ccc(C(=O)NC2CC2)cc1-c1ccc2[nH]ncc2c1,-0.239 (inactive)
17,COc1cc(N2CCN(C(C)C)CC2)ccc1Nc1nc(Nc2cccc(F)c2C(=O)O)c2cc[nH]c2n1,-0.385 (inactive)
18,COc1ccccc1Nc1ncc(-c2ccccc2)o1,0.853 (inactive)
19,COC(=O)Nc1nc2ccc(S(=O)(=O)c3ccc(NC(=O)Nc4cc(C(F)(F)F)ccc4F)cc3)cc2[nH]1,0.00101 (inactive)

# Same assay, conditions: Rieske KO mouse fibroblast survival, low glucose, CellTiter-Glo 72 h
row,Compound,z-score
1,Cc1cc(-c2ccco2)cc(C)c1/C=C/c1cncc(-c2nn[nH]n2)c1,-0.188
2,Cc1ccc(Nc2ccnc(Nc3cccc(C(N)=O)c3)n2)cc1O,0.472
3,Clc1ccc(CNc2nccc(-c3cnn4ncccc34)n2)cc1,-0.266
4,CCn1c(-c2nonc2N)nc2c(C#CC(C)(C)O)ncc(OC3CCNCC3)c21,-0.284
5,O/N=C1/CCc2cc(-c3nc(C4CCNCC4)[nH]c3-c3ccncc3)ccc21,-0.635
6,COc1cccc(-n2ncc3c(N/N=C/c4cccc(F)c4)ncnc32)c1,-0.242
7,CCCN1CCC(Oc2cc(Nc3nc(Nc4cccc(F)c4C(N)=O)c4cc[nH]c4n3)c(OC)cc2Cl)CC1,0.375
8,CCOc1nccc2c1nc(-c1nonc1N)n2CC,-0.113
9,CCn1c(-c2nonc2N)nc2ccc(F)cc21,0.0939
10,COc1cc(/C=N/Nc2ncnc3c2cnn3Cc2ccccc2)ccc1O,0.207
11,NS(=O)(=O)c1ccc(N=Cc2c(O)[nH]c3ccc4ncsc4c23)cc1,0.0286 and -0.139
12,COc1cc2c(cc1Nc1nc(Nc3ccsc3C(N)=O)c3cc[nH]c3n1)N(C(=O)CN(C)C)CCC2(C)C,2.24
13,c1cnn2ncc(-c3ccnc(NCCCN4CCOCC4)n3)c2c1,-0.375
14,Nc1nc(-c2ccccn2)c(-c2ccc3ncccc3n2)s1,-0.22
15,COc1cc(C)c(NC(=O)CN(C)C)cc1Nc1nc(Nc2cccc(F)c2C(N)=O)c2cc[nH]c2n1,-0.0279
16,CN(c1ccc(NC(=O)Nc2c(Cl)cccc2Cl)cc1)c1ccnc(Nc2cccc(CS(C)(=O)=O)c2)n1,-0.476
17,COC(=O)Nc1nc2ccc(Oc3ccc(NC(=O)Nc4cc(C(F)(F)F)ccc4F)cc3)cc2s1,-0.719
18,Fc1ccc(-c2cc(C3CNNC3c3ccccn3)ccn2)cc1 (stereo not drawn),-0.249
19,COC(=O)Nc1nc2ccc(Oc3ccc(NC(=O)Nc4cccc(Br)c4)cc3)cc2[nH]1,-0.0385
20,CCC(=O)Nc1ccc(C)c(-c2ccc(C(=O)NCC3CC3)cc2)c1,-0.287

row,Compound,z-score
1,Cc1nc(-c2ccccc2)n2nc(NCCCN3CCOCC3)ncc12,-0.21
2,COc1cccc(-n2nc(C)c3c(N/N=C(\C)c4ccncc4)ncnc32)c1,-0.494
3,N#Cc1ccc(Oc2nccc(-c3c(-c4ccc(F)cc4)ncn3C3CCNCC3)n2)cc1,-0.456
4,CCN1CCC(CC(=O)Nc2n[nH]c3nc(-c4cccs4)c(Br)cc23)CC1,-0.143
5,FC(F)(F)CNc1nccc(-c2cnn3ncccc23)n1,-0.533
6,CCCN(CCS(C)(=O)=O)Cc1ccc(-c2ccc3ncnc(Nc4ccc(OCc5cccc(F)c5)c(Cl)c4)c3c2)o1,-0.151
7,COc1cc(C)c(N(C)C(=O)CN(C)C)cc1Nc1nc(Nc2cccc(F)c2C(N)=O)c2cc[nH]c2n1,1.35
8,Nc1nccc(C#Cc2cncnc2Nc2ccc(OCc3cccc(F)c3)c(Cl)c2)n1,0.011
9,CN1CCC(n2cnc(-c3ccc(F)cc3)c2-c2ccnc(N)n2)CC1,-0.31
10,COc1ccc(-c2nn3ncccc3c2-c2ccnc(Nc3ccc(Cl)c(C(F)(F)F)c3)n2)cc1,-0.347
11,COc1ccc(-c2coc3ncnc(N)c23)cc1,-0.245
12,O=C(Nc1n[nH]c2cc(-c3ccc(F)cc3)ccc12)C1CC1,-0.329
13,Fc1ccc(-c2nn3ncccc3c2-c2ccnc(Nc3ccc4c(c3)OCCO4)n2)cc1,-0.424
14,CCn1c(-c2nonc2N)nc2c(C#CC(C)(C)O)nc(OCCNC)cc21,-0.363
15,CCn1c(-c2nonc2N)nc2c(C#CCN)ncc(OCCCN)c21,-0.317
16,Cc1ccc(C(=O)NC2CC2)cc1-c1ccc2[nH]ncc2c1,-0.0886
17,COc1cc(N2CCN(C(C)C)CC2)ccc1Nc1nc(Nc2cccc(F)c2C(=O)O)c2cc[nH]c2n1,-0.236
18,COc1ccccc1Nc1ncc(-c2ccccc2)o1,-0.618
19,COC(=O)Nc1nc2ccc(S(=O)(=O)c3ccc(NC(=O)Nc4cc(C(F)(F)F)ccc4F)cc3)cc2[nH]1,-0.437
